Experimental findings from PubChem BioAssay (NCI) are described below.

The panel holds about 83,000 compounds, 20% with a hit somewhere; the sample as a whole holds those more often.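 Growth was measured after 48 h exposure to one concentration of compound in 96-well plates. Values under 10 count as active.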 A number with no mark means an inactive call. The source made the active and inactive calls.

What all share (experiment): NCI-60 one-dose screen, 48 h (100 = growth as untreated, 0 = no growth, -100 = all killed)
In one test the test system is T-47D breast. To be noted: 10 µM.
The next test relates to BT-549 breast. To be noted: 10 µM.
For the next test, the system named is MDA-MB-435 melanoma. To be noted: 10 µM.
The next test relates to SW-620 colon. To be noted: 10 µM.
In another test the test system is MCF7 breast. To be noted: 10 µM unless noted.
Another test deals with HCT-116 colon. To be noted: 10 µM.
In a further test the test system is HCC-2998 colon. To be noted: 10 µM.
Another test deals with KM12 colon. To be noted: 10 µM.

In the case of `CC1Cc2ccccc2O1` (stereo unspecified), the growth with T-47D breast is 104%; in the test on BT-549 breast it was 134%; in the test on MDA-MB-435 melanoma, 124%; in the test on SW-620 colon it was 111%; in the test with MCF7 breast it was 99.6%; with HCT-116 colon, 112%. Also, the growth in the test on HCC-2998 colon was 86.4%; in the test with KM12 colon it was 107%.
Consider `Cc1cccc(CO)c1`, for which the growth in the test on T-47D breast is 98.8%; with BT-549 breast it was 106%; in the test with MDA-MB-435 melanoma, 108%; in the test on SW-620 colon it was 103%; in the test on MCF7 breast, 96.6%; in the test with HCT-116 colon, 104%. For the same molecule, the figures for the growth in the test on HCC-2998 colon and in the test on KM12 colon were 112% and 97%, respectively.
For the molecule `C/C(=C\c1ccc([N+](=O)[O-])cc1)C(=O)O`, the growth with T-47D breast was 98.8%; in the test on BT-549 breast, 94.2%; in the test with MDA-MB-435 melanoma it was 102%; in the test with SW-620 colon it was 102%; in the test with MCF7 breast, 95.7%; with HCT-116 colon it was 97.3%. Moreover, the growth in the test on HCC-2998 colon was 101%; in the test with KM12 colon, 103%.
`CC1=C(/C=C/C(C)=C/C=C/C(C)=C/CO)C(C)(C)CCC1`: the growth in the test with T-47D breast is 96.6%; in the test with BT-549 breast, 108%; with MDA-MB-435 melanoma, 107%; with SW-620 colon it was 109%; in the test on MCF7 breast, 125%; with HCT-116 colon, 107%. The growth with HCC-2998 colon was 108%; with KM12 colon, 109%.
Take `CC(=Nc1ccccc1)C1=C(O)C(Cc2cccc(F)c2)NC1=O` (stereo unspecified): the growth was 72.6% in the test on T-47D breast; -20.2% (active) in the test on BT-549 breast; -46.2% (active) with MDA-MB-435 melanoma; 26.8% in the test on SW-620 colon; 20.9% in the test with MCF7 breast; 7.22% (active) in the test on HCT-116 colon. Besides, the growth in the test with HCC-2998 colon was 26.9%; in the test on KM12 colon, -3.04% (active).
Take `Cc1c(O)cccc1O`: the growth in the test with T-47D breast was 98.2%; with BT-549 breast, 77.1%; in the test on MDA-MB-435 melanoma, 94.9%; in the test with SW-620 colon, 99.5%; in the test with MCF7 breast, 104%; in the test with HCT-116 colon, 103%. Besides, the growth with HCC-2998 colon was 102%; in the test on KM12 colon, 118%.
Regarding `O=S(=O)(Cc1ccccc1)c1ccccc1`, the growth in the test with T-47D breast was 110%; with BT-549 breast it was 105%; in the test with MDA-MB-435 melanoma, 107%; in the test with SW-620 colon, 115%; in the test with MCF7 breast it was 99.5%; in the test on HCT-116 colon, 103%. Also, the figures for the growth with HCC-2998 colon and with KM12 colon were 105% and 110%, respectively.
Regarding `CCCCC(CC)COC(C)=O` (stereo unspecified), the growth in the test on T-47D breast is 97.2%; with BT-549 breast, 107%; in the test with MDA-MB-435 melanoma, 105%; in the test on SW-620 colon it was 104%; with MCF7 breast it was 96%; with HCT-116 colon, 108%. Also, the figures for the growth in the test with HCC-2998 colon and with KM12 colon were 105% and 101%, respectively.
As to `CCC(C)(O)c1ccc(C)cc1` (stereo unspecified), the growth in the test on T-47D breast is 104%; with BT-549 breast it was 105%; in the test with MDA-MB-435 melanoma it was 106%; with SW-620 colon, 98.2%; with MCF7 breast, 100%; with HCT-116 colon, 108%. For the same molecule, the growth is 105% with HCC-2998 colon and 100% in the test with KM12 colon.
With `C/C(=N/NC(N)=O)c1ccco1`, the growth with T-47D breast was 83.5%; with BT-549 breast, 102%; in the test with MDA-MB-435 melanoma it was 107%; with SW-620 colon it was 109%; with MCF7 breast, 98.4%; in the test on HCT-116 colon, 101%. Besides, the values for the growth in the test with HCC-2998 colon and in the test on KM12 colon were 92.1% and 102%, respectively.
As to `CC1CCC(C(=O)O)N1` (stereo unspecified), the growth in the test with T-47D breast is 86.4%; with BT-549 breast, 102%; with MDA-MB-435 melanoma, 111%; with SW-620 colon, 113%; in the test on MCF7 breast, 95%; with HCT-116 colon, 102%. Also, the results for the growth with HCC-2998 colon and in the test with KM12 colon were 97.8% and 106%, respectively.
For `CC(=O)N(C)c1ccc([N+](=O)[O-])cc1`, the growth with T-47D breast was 94.7%; in the test with BT-549 breast, 97.4%; in the test on MDA-MB-435 melanoma it was 113%; in the test on SW-620 colon it was 107%; in the test with MCF7 breast it was 95.6%; in the test with HCT-116 colon, 102%. Besides, the growth in the test with HCC-2998 colon was 94.8%; with KM12 colon, 114%.
Turning to `CN(C)c1ccc(S(=O)(=O)O)cc1`, the growth in the test with T-47D breast was 87.6%; in the test with BT-549 breast, 98.6%; in the test on MDA-MB-435 melanoma, 110%; with SW-620 colon it was 111%; in the test on MCF7 breast, 99.8%; with HCT-116 colon, 96%. In addition, the growth in the test with HCC-2998 colon was 103%; in the test on KM12 colon, 104%.
For the molecule `CC1CCC2C(C)(C)C3CC12CC1OC13C` (stereo unspecified), the growth in the test on T-47D breast is 99.3%; in the test on BT-549 breast, 107%; with MDA-MB-435 melanoma, 107%; with SW-620 colon, 98.8%; in the test on MCF7 breast it was 102%; in the test with HCT-116 colon, 101%. Also, the results for the growth in the test on HCC-2998 colon and in the test on KM12 colon were 127% and 111%, respectively.
As for `CCc1nn(Cc2ccccc2)c2nc(C)c(CCc3ccccc3)c(Cl)c12`, the growth in the test on T-47D breast was 59.2%; in the test with BT-549 breast it was 99.3%; in the test with MDA-MB-435 melanoma, 92.4%; in the test on SW-620 colon it was 99.2%; in the test on MCF7 breast it was 82.7%; in the test with HCT-116 colon, 81.2%. The growth in the test with HCC-2998 colon and in the test on KM12 colon was 101% each time.
On to `COS(=O)(=O)c1ccc(Br)cc1`, for which the growth in the test with T-47D breast was 93.9%; in the test on BT-549 breast, 113%; in the test on MDA-MB-435 melanoma, 110%; in the test on SW-620 colon it was 97.5%; in the test on MCF7 breast it was 97.3%; in the test with HCT-116 colon it was 93.9%. In addition, the values for the growth in the test on HCC-2998 colon and in the test on KM12 colon were 99.8% and 91.7%, respectively.
Regarding `CCOC(=O)CCCC(=O)OCC`, the growth in the test on T-47D breast was 96.4%; with BT-549 breast it was 104%; in the test with MDA-MB-435 melanoma, 106%; in the test with SW-620 colon, 102%; in the test with MCF7 breast, 97.9%; in the test with HCT-116 colon, 97.9%. Besides, the growth is 105% in the test on HCC-2998 colon and 99.6% in the test with KM12 colon.
